Laboratory results reported in PubChem BioAssay (NCATS).
Inconclusive results are not listed. The source made the active and inactive calls. Calls come from the whole dose curve; as a rule, active = well fitted inhibition curve with a large enough effect; inconclusive = small, poorly fitted or top-dose-only effect; inactive = flat fitted curve, though single readings scatter.
% is set by controls: 0 for no effect and ±100 for the full control effect.

What follows are compounds tested against Calcium and integrin-binding protein 1 (Homo sapiens) (UniProt Q99828) (assay: Primary qHTS for Identification of Calcium Integrin Binding Protein 1 (CIB1) Competitor (AID 1508620;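 note: GST tagged CIB1 binding a fluorescein labelled alphaIIb integrin peptide tracer; top concentration of the series differs between compounds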)). Conditions: CIB1-GST / FITC-alphaIIb peptide fluorescence polarization; series mostly up to 114 µM; activity change, negative = inhibition: at the top concentration.
Chain of Calcium and integrin-binding protein 1 (Homo sapiens) (Q99828 whole entry, looked up): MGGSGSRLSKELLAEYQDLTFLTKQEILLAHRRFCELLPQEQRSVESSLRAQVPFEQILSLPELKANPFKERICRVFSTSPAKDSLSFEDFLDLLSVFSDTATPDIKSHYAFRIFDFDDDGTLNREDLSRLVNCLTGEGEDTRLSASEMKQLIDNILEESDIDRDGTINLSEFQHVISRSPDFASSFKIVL
In short: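 Fluorescence polarization competition: CIB1-GST (1 uM final) preincubated with compound 15 min at room temperature, then FITC-labeled alphaIIb peptide (100 nM final) added for another 15 min. Polarization read at Ex 480/Em 540.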
For `Cc1cc(SCc2sc(-c3ccc(C(F)(F)F)c(F)c3)nc2C)ccc1OCC(=O)O`, the Potency was “inactive”.
With `CCCC(C)(COC(N)=O)COC(=O)NC(C)C` (configuration not stated) the Potency was “inactive”.
With `COC1(CS(=O)c2ccccc2)CCN(CCc2c[nH]c3ccc(F)cc23)CC1` (configuration not stated) the “activity change, negative = inhibition” value was -3.49% [at 57.7 µM] (inactive).
In the case of `COc1ccc(C(=O)c2c(C)n(CCN3CCOCC3)c3ccccc23)cc1`, the Potency is reported as “inactive”.
For `Cc1sc2c(c1C)C(c1ccc(Cl)cc1)=N[C@@H](CC(=O)OC(C)(C)C)c1nnc(C)n1-2`, the “activity change, negative = inhibition” value was -0.73% [at 57.7 µM] (inactive).
`C[C@@H]1[C@@H](C(=O)C[C@H]2O[C@@H]3O[C@]4(C)CC[C@@H]5[C@H](C)CC[C@@H]([C@H]2C)[C@@]35OO4)O[C@@H]2O[C@]3(C)CC[C@H]4[C@H](C)CC[C@@H]1[C@@]24OO3` was tested, and the “activity change, negative = inhibition” value was -2% [at 57.7 µM] (inactive).
For `COc1ccc2c(c1OC)CN1CCc3cc4c(cc3C1C2)OCO4` (configuration not stated), the Potency was “inactive”.
In the case of `O=C(NC(O)C(Cl)(Cl)Cl)NC(O)C(Cl)(Cl)Cl` (configuration not stated), the “activity change, negative = inhibition” value is reported as -2.41% (inactive).
With `Cc1ccc(-c2nc3ccc(C)cn3c2CC(=O)N(C)C)cc1` the “activity change, negative = inhibition” value was 0.211% (inactive).
With `CNC(=O)c1ccc(N2C(=S)N(c3ccc(C#N)c(C(F)(F)F)c3)C(=O)C23CCC3)cc1F` the Potency was “inactive”.
In the case of `CC(C)CC(N(C)C)C1(c2ccc(Cl)cc2)CCC1` (configuration not stated), the Potency is reported as “inactive”.
`C[C@]12C/C(=C/O)C(=O)C[C@@H]1CC[C@@H]1[C@@H]2CC[C@@]2(C)[C@H]1CC[C@]2(C)O` was tested, and the “activity change, negative = inhibition” value was 1.5% (inactive).
For `CCN(C(C)=O)c1cccc(-c2ccnc3c(C#N)cnn23)c1`, the “activity change, negative = inhibition” value was -0.946% (inactive).
With `N#CC(C#N)=Cc1ccc(O)c(O)c1` the “activity change, negative = inhibition” value was -8.66% (inactive).
`CNC(=O)N1N=C(c2ccc(N)cc2)c2cc3c(cc2CC1C)OCO3` (configuration not stated) was tested, and the Potency was “inactive”.
For `CC1=C2C[C@@H]3[C@@H](CC=C4C[C@@H](O)CC[C@@]43C)[C@@H]2CC[C@]12O[C@H]1C[C@H](C)CN[C@H]1[C@H]2C`, the “activity change, negative = inhibition” value was 1.95% [at 57.7 µM] (inactive).
For `Cc1ccc2c(c1)C1CN(C)CCC1N2` (configuration not stated), the “activity change, negative = inhibition” value was -9.43% [at 57.7 µM] (inactive).
`CC1NCCOC1c1ccccc1` (configuration not stated) was tested, and the “activity change, negative = inhibition” value was 2.95% (inactive).
In the case of `Cc1ccc(S(=O)(=O)N[C@@H](CCCCN)C(=O)CCl)cc1`, the “activity change, negative = inhibition” value is reported as -9.14% (inactive).
For `CO[C@]12CC[C@@]3(C[C@@H]1[C@](C)(O)C(C)(C)C)[C@@H]1Cc4ccc(O)c5c4[C@@]3(CCN1CC1CC1)[C@H]2O5`, the “activity change, negative = inhibition” value was 2.88% [at 228 µM] (inactive).
In the case of `CC(C)=CCOc1c2occc2cc2ccc(=O)oc12`, the “activity change, negative = inhibition” value is reported as -1.67% (inactive).
With `CCCN1CCC[C@@H]2Cc3nc(N)ncc3C[C@H]21` the “activity change, negative = inhibition” value was 33% (inactive).
With `Clc1cccc(N2CCNCC2)c1` the “activity change, negative = inhibition” value was 24.2% (inactive).
With `CCC1(C2=NCCN2)Cc2ccccc2O1` (configuration not stated) the “activity change, negative = inhibition” value was 7.56% (inactive).
`c1ccc(C2CC2)c(OCC2=NCCN2)c1` was tested, and the “activity change, negative = inhibition” value was 3.03% (inactive).
With `CCN(CC)CCN1C(=O)CN=C(c2ccccc2F)c2cc(Cl)ccc21` the “activity change, negative = inhibition” value was 6.12% (inactive).
`C[C@]12CCC(=O)C(O)=C1CC[C@@H]1[C@@H]2CC[C@]2(C)C(=O)CC[C@@H]12` was tested, and the “activity change, negative = inhibition” value was 3.5% (inactive).
For `CC[N+](CC)(CC)CC`, the “activity change, negative = inhibition” value was -3.98% (inactive).
For `O=C(O)c1ccc2[nH]cc(CCCCN3CC=C(c4ccccc4)CC3)c2c1`, the “activity change, negative = inhibition” value was -6.25% (inactive).
With `COC[C@@H](NC(C)=O)C(=O)NCc1ccccc1` the “activity change, negative = inhibition” value was 2.78% (inactive).
In the case of `NCCc1cc(O)c(O)cc1O`, the “activity change, negative = inhibition” value is reported as -2.9% (inactive).
`CC(=O)[C@H]1CC[C@H]2[C@@H]3CC[C@H]4C[C@H](O)CC[C@]4(C)[C@H]3C(=O)C[C@]12C` was tested, and the “activity change, negative = inhibition” value was -2.04% (inactive).
For `CN(C)CCN(C)CCc1ccc(Cl)c(Cl)c1`, the “activity change, negative = inhibition” value was -3.16% [at 57.7 µM] (inactive).
With `CNCC(O)c1ccc(O)cc1` (configuration not stated) the Potency was “inactive”.
`C[C@@H]1[C@@H](CC(C[C@H]2O[C@@H]3O[C@]4(C)CC[C@@H]5[C@H](C)CC[C@@H]([C@H]2C)[C@@]35OO4)C[S+](=O)([O-])c2ccc(COC(=O)N(C)C)cc2)O[C@@H]2O[C@]3(C)CC[C@H]4[C@H](C)CC[C@@H]1[C@@]24OO3` (some centres not stated) was tested, and the “activity change, negative = inhibition” value was -2.91% [at 57.7 µM] (inactive).
For `CC(C)(N)Cc1ccc(Cl)cc1`, the “activity change, negative = inhibition” value was 6.65% (inactive).
With `CCC(=O)C(CC(C)N(C)C)(c1ccccc1)c1ccccc1` (configuration not stated) the “activity change, negative = inhibition” value was -3.48% [at 228 µM] (inactive).
